In PubChem BioAssay (EPA / NIEHS) one finds outcome and AC50 data, which are given here for seven molecules.

The target in assay [1] is T1, Thyroid hormone receptor alpha (Rattus norvegicus) + Thyroid hormone receptor beta (Rattus norvegicus) (UniProt P18113+P63059). Nature of the assay: TOX21_TR_LUC_GH3_Antagonist_Followup: Tox21 GH3 Thyroid Hormone Receptor Antagonism Luciferase Follow-Up Assay (AID 2283942; active = hit-call score of the fitted dose curve at least 0.9, where 1 is the maximum). A digest of the protocol:
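Luminescence read-out (ONE-Glo, 30 min at room temperature) in GH3 reporter cells challenged with 1.0 nM T3 final. Compounds ran at 92 uM to 5nM over 15 concentrations for 24 h; DMSO served as negative control and baseline.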

The target in assay [2] is THRB (gene 7068) (UniProt P10828). Nature of the assay: TOX21_TRB_BLA_Antagonist_Followup_ratio: Tox21 Thyroid Hormone Receptor beta Antagonism Beta-lactamase (BLA) Follow-Up Assay, Ratio (AID 2283958; active = hit-call score of the fitted dose curve at least 0.9, where 1 is the maximum). A digest of the protocol: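 Cells were plated and allowed to attach for 5 h, then dosed with compounds in DMSO at 11 concentrations for 18 h at 37C. Beta-lactamase reporter activity was measured via CCF4-AM FRET as the 460:530 nm ratio.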

Assay [3] in a line: TOX21_TRB_BLA_Antagonist_Followup_viability: Viability Assessment in the Tox21 Thyroid Hormone Receptor beta Antagonism Beta-lactamase (BLA) Follow-Up Assay (AID 2283961; active = hit-call score of the fitted dose curve at least 0.9, where 1 is the maximum). A digest of the protocol: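 TRβ-bla HEK293T (human TRβ LBD fused to GAL4 DBD), 3,000 cells/well, 2% charcoal-stripped FBS, phenol red-free medium; 18 h compound exposure, 37C; CellTiter-Glo 30 min RT; luminescence, loss-of-signal readout.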

Assay [4] addresses T1, Thyroid hormone receptor alpha (Rattus norvegicus) + Thyroid hormone receptor beta (Rattus norvegicus). The assay can be described thus: TOX21_TR_LUC_GH3_Agonist_Followup: Tox21 GH3 Thyroid Hormone Receptor Agonism Luciferase Follow-Up Assay (AID 2283939; active = hit-call score of the fitted dose curve at least 0.9, where 1 is the maximum). The method, boiled down:
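Agonist-mode confirmatory run: 15 concentrations (5 nM to 92 uM final) on GH3 rat pituitary cells, 24 h at 37C/5% CO2, T3 as positive control. Luminescence read with ONE-Glo after 30 min.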

The target of the next assay is THRA (gene 7067) (UniProt P10827). Nature of the assay: TOX21_TRA_COA_Agonist_Followup_ratio: Tox21 Thyroid Hormone Receptor alpha Agonism through Coactivator Recruitment Follow-Up Assay, Ratio (AID 2283948). A digest of the protocol:
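Follow-up specificity assay in which TRα ligand-binding domain, expressed as a GST fusion, recruits a fluorescein-labelled SRC-2 peptide. Energy transfer from a terbium anti-GST antibody gives the acceptor/donor ratio, fitted upward relative to DMSO.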

Assay [5] has as its target THRB (gene 7068) (UniProt P10828). The assay can be described thus: TOX21_TRB_COA_Agonist_Followup_ratio: Tox21 Thyroid Hormone Receptor beta Agonism through Coactivator Recruitment Follow-Up Assay, Ratio (AID 2283963). The method, boiled down:
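Cell-free TR-FRET coactivator recruitment: GST-tagged TRβ LBD (5.0 nM) with 0.10% BSA incubated with compound, then fluorescein-SRC-2 peptide (200 nM) and Tb-anti-GST antibody (2 nM) added. 520:495 nm ratio normalized to DMSO (0%) and T3 (100%).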

The nature of assay [6]: CEETOX_H295R_OHPREG_noMTC: CeeTox H295R High-throughput Steroidogenesis Assay for OH-Pregnenolone (OHPREG), maximum tolerated concentration (MTC) filtered results only (AID 2283912). Conditions: actives raise or lower the signal. The method, boiled down: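 H295R; 10 uM forskolin 48 h pre-stim; test cpd in DMSO (0.1% final) 48 h; media MTBE-extracted, HPLC-MS/MS for OH-pregnenolone; bidirectional fit vs DMSO; no MTC (MTT) filtering.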

Assay [7] is described as follows: CEETOX_H295R_OHPROG_noMTC: CeeTox H295R High-throughput Steroidogenesis Assay for OH-Progesterone (OHPROG), maximum tolerated concentration (MTC) filtered results only (AID 2283914). Conditions: actives raise or lower the signal. The method, boiled down: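 Medium hormone measured by reverse-phase C18 HPLC with positive electrospray MS/MS after MTBE liquid-liquid extraction. Cells had 48 h forskolin (10 uM) prestimulation, then 48 h chemical dosing. Gain or loss of signal fitted relative to DMSO baseline.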

Assay [8] can be described thus: CEETOX_H295R_CORTISOL_noMTC: CeeTox H295R High-throughput Steroidogenesis Assay for Cortisol, maximum tolerated concentration (MTC) filtered results only (AID 2283916). Conditions: actives raise or lower the signal. The method, boiled down:
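H295R human adrenal cells prestimulated 48 h with 10 uM forskolin, then exposed 48 h to chemical in 0.1% DMSO; cortisol in medium quantified by HPLC-MS/MS; bidirectional fit vs DMSO baseline, concentrations not MTT-filtered for MTC.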

Assay [9] in a line: CEETOX_H295R_CORTIC_noMTC: CeeTox H295R High-throughput Steroidogenesis Assay for Corticosterone (CORTIC), maximum tolerated concentration (MTC) filtered results only (AID 2283917). Conditions: actives raise or lower the signal. A digest of the protocol: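 Corticosterone secreted into the medium was measured by reverse-phase C18 HPLC with tandem MS after MTBE extraction. Cells (H295R) had 48 h forskolin (10 uM) stimulation before 48 h chemical exposure; gain or loss of signal was fitted relative to DMSO.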

A short description of assay [10]: CEETOX_H295R_DOC_noMTC: CeeTox H295R High-throughput Steroidogenesis Assay for DOC, maximum tolerated concentration (MTC) filtered results only (AID 2283918). As to conditions: actives raise or lower the signal. A digest of the protocol:
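H295R cells prestimulated 48 h with 10 uM forskolin, then exposed 48 h to chemical in 0.1% DMSO. 11-Deoxycorticosterone in medium measured by MTBE extraction and HPLC-MS/MS; bidirectional fit vs DMSO, no MTC filter.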

A short description of assay [11]: CEETOX_H295R_ESTRADIOL_noMTC: CeeTox H295R High-throughput Steroidogenesis Assay for Estradiol, maximum tolerated concentration (MTC) filtered results only (AID 2283919). As to conditions: actives raise or lower the signal. The method, boiled down:
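Readout: dansyl-derivatized estradiol quantified by LC-MS/MS in medium from H295R cells dosed 48 h (0.1% DMSO) following 48 h forskolin (10 uM) prestimulation. Gain or loss of signal fitted against DMSO; no MTC filtering applied.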

Assay [12] can be described thus: CEETOX_H295R_PROG_noMTC: CeeTox H295R High-throughput Steroidogenesis Assay for Progesterone (PROG), maximum tolerated concentration (MTC) filtered results only (AID 2283920). As to conditions: actives raise or lower the signal. The method, boiled down:
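Readout: medium progesterone by MTBE extraction, reverse-phase C18 HPLC, ESI-positive MS/MS. Human H295R cells, 10 uM forskolin pretreatment 48 h, chemical 48 h in 0.1% DMSO. Gain or loss fitted against DMSO baseline.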

A short description of assay [13]: CEETOX_H295R_ESTRONE_noMTC: CeeTox H295R High-throughput Steroidogenesis Assay for Estrone, maximum tolerated concentration (MTC) filtered results only (AID 2283921). As to conditions: actives raise or lower the signal. The method, boiled down:
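Estrone in spent medium, quantified by tandem MS following dansyl chloride derivatization, after 48 h chemical exposure (0.1% DMSO) of forskolin-prestimulated (10 uM, 48 h) H295R cells; concentrations not MTC-filtered, bidirectional fit against DMSO.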

Assay [14] in a line: CEETOX_H295R_ANDR_noMTC: CeeTox H295R High-throughput Steroidogenesis Assay for Androstenedione (ANDR), maximum tolerated concentration (MTC) filtered results only (AID 2283915). Conditions: actives raise or lower the signal. A digest of the protocol: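 Androstenedione secreted into medium was measured by LC-MS/MS after MTBE extraction. Human adrenal H295R cells received 10 uM forskolin for 48 h before 48 h chemical exposure (0.1% DMSO). Gain or loss fitted against DMSO, including concentrations above the MTT-derived MTC.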

The nature of assay [15]: CEETOX_H295R_TESTO_noMTC: CeeTox H295R High-throughput Steroidogenesis Assay for Testosterone (TESTO), maximum tolerated concentration (MTC) filtered results only (AID 2283924). As to conditions: actives raise or lower the signal. The method, boiled down:
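Medium testosterone, measured by HPLC-MS/MS after liquid-liquid extraction, was fitted in both directions relative to DMSO without MTC filtering. Adrenal H295R cells received 48 h chemical exposure (0.1% DMSO final) after 48 h forskolin (10 uM) prestimulation; viability by MTT.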

For assay [16], the target named is PGR (gene 5241) (UniProt P06401). Nature of the assay: TOX21_PR_BLA_Followup_Antagonist_ratio: Tox21 HEK293 Progesterone Receptor (PR) Antagonism Beta-lactamase Follow-Up Assay, Ratio (AID 2283934; active = hit-call score of the fitted dose curve at least 0.9, where 1 is the maximum;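 also: PR-UAS-bla HEK293T cells stimulated with 1 nM R5020 agonist for 16 hr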). A digest of the protocol:
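Cells are plated, rested 6 hr, then dosed with test compound in DMSO and challenged with 1 nM promegestone. After 16 hr incubation, substrate loading for 2 h at room temperature precedes fluorescence reading; viability is measured in the same wells.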

Assay [17] is described as follows: TOX21_PR_BLA_Followup_Agonist_viability: Viability Assessment in the Tox21 HEK293 Progesterone Receptor (PR) Agonism Beta-lactamase Follow-Up Assay (AID 2283935; active = hit-call score of the fitted dose curve at least 0.9, where 1 is the maximum;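 also: signal loss means lower viability so actives are cytotoxic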). A digest of the protocol: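 Cells were plated in medium with 2% charcoal-stripped FBS and rested 6 hr. Compounds in DMSO were then added for 16 hr at 37C, followed by the FRET substrate step and CellTiter-Glo luminescence after 30 min.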

Assay [18] is described as follows: TOX21_PR_BLA_Followup_Antagonist_viability: Viability Assessment in the Tox21 HEK293 Progesterone Receptor (PR) Antagonism Beta-lactamase Follow-Up Assay (AID 2283936; active = hit-call score of the fitted dose curve at least 0.9, where 1 is the maximum;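 also: cells exposed to compound with R5020 agonist for 16 h; hits lower the luminescence signal meaning cytotoxicity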). A digest of the protocol:
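PR-UAS-bla HEK293T cells in medium with 2% charcoal-stripped FBS were treated with compounds plus R5020 for 16 hr at 37C. After the beta-lactamase read, CellTiter-Glo was added to the same wells and luminescence read after 30 min at room temperature.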

Assay [19] deals with PGR (gene 5241) (UniProt P06401). The assay can be described thus: TOX21_PR_LUC_Followup_Antagonist: Tox21 HEK293 Progesterone Receptor (PR) Antagonism Luciferase Follow-Up Assay (AID 2283938; active = hit-call score of the fitted dose curve at least 0.9, where 1 is the maximum;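 also: curve fitted upward as signal gain over DMSO baseline despite antagonist label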). A digest of the protocol:
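Cells are grown 5 days in charcoal-stripped-FBS assay medium, plated, left 5 h, then dosed with compound and incubated 16 h. ONE-Glo reagent is added and luminescence read after 30 min.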

Structures are written as SMILES. Records with an inconclusive call do not appear. Activity calls are given as the source filed them. The calls were made as follows, unless noted: active = hit-call score of the fitted dose curve at least 0.9, where 1 is the maximum; inactive = score below 0.9.

THRB (gene 7068), sequence (P10828 whole entry, looked up, the tested form may be a part): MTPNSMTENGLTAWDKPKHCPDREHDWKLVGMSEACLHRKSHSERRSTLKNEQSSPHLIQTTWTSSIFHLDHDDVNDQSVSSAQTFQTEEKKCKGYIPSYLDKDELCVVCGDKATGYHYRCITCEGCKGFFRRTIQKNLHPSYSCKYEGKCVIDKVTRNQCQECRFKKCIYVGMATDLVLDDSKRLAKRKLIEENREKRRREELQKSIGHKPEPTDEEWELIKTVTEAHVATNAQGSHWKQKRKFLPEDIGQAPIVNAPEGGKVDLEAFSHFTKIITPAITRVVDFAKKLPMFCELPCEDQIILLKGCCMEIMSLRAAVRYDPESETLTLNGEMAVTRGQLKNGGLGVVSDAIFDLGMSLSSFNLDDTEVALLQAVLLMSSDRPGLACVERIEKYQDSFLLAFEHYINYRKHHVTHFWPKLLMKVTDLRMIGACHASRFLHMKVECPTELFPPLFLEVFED
PGR (gene 5241), sequence (P06401 whole entry, looked up): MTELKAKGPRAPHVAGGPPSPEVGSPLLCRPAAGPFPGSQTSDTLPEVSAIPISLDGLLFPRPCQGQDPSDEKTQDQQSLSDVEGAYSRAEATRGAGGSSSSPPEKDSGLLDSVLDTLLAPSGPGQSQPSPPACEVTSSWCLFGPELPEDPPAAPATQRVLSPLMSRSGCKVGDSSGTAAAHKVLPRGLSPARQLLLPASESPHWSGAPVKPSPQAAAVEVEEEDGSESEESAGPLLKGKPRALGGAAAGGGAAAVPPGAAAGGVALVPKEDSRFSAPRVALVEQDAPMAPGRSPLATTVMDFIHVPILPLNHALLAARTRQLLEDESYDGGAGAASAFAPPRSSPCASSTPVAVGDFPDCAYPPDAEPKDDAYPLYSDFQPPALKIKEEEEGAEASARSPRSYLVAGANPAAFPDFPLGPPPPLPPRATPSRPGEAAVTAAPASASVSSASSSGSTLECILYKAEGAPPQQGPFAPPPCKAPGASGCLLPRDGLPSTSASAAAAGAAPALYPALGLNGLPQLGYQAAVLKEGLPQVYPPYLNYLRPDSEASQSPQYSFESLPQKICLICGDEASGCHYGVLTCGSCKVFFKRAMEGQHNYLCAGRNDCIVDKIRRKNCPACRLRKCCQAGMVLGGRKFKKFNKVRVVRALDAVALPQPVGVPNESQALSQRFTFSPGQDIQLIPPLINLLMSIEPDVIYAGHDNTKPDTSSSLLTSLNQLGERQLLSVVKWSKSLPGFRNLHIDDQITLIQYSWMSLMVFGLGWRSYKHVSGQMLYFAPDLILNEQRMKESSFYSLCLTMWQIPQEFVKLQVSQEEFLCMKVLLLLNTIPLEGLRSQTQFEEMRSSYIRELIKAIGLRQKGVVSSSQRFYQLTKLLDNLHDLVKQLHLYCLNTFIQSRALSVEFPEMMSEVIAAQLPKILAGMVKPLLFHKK
T1 sequence (P63059 whole entry, looked up): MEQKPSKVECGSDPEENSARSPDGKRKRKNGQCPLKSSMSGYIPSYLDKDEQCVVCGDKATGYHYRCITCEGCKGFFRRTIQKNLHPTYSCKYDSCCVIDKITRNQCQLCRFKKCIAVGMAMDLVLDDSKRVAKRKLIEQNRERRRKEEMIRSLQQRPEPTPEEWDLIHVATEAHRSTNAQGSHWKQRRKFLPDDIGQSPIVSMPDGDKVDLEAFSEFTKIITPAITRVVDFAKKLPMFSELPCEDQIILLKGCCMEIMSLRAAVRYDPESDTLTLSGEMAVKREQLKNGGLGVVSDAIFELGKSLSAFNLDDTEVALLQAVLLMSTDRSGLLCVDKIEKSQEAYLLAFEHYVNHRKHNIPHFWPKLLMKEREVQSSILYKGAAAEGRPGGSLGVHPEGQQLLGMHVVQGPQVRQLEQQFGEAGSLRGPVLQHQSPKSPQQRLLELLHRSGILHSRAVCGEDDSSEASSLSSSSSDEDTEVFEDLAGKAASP
T1 sequence (P18113 whole entry, looked up): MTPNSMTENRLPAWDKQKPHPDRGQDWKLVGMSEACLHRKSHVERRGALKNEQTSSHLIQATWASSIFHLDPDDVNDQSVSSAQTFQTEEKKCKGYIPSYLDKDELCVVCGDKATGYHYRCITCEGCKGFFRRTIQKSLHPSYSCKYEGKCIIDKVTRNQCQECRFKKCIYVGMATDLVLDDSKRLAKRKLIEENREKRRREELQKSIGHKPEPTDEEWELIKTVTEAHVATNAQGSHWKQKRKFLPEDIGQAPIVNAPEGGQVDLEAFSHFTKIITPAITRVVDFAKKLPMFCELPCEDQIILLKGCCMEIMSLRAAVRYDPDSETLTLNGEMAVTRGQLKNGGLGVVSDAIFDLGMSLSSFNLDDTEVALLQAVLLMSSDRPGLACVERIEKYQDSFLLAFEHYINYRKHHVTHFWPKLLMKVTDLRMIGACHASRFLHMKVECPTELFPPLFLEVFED
THRA (gene 7067), sequence (P10827 whole entry, looked up, the tested form may be a part): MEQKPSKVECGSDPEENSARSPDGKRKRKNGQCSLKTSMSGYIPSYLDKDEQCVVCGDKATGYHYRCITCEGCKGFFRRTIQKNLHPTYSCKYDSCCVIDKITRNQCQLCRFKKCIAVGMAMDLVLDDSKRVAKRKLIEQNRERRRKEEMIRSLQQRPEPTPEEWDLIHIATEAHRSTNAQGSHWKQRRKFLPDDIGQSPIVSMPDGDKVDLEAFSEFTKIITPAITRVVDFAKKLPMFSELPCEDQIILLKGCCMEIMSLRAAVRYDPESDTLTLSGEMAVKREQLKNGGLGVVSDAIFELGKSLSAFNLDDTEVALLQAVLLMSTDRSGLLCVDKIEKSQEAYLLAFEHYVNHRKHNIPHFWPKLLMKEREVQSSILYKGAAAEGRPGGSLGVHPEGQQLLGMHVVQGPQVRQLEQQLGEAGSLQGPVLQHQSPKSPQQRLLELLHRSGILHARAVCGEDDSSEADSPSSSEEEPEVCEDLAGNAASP

In the case of `Nc1nc(Cl)nc2c1ncn2[C@H]1C[C@H](O)[C@@H](CO)O1`, the outcome (in [1]; in the assay with THRB (gene 7068) [2]; in [3]) was inactive.

In the case of `Cc1occc(=O)c1O`, the result (in assay [4]; with THRA (gene 7067); with THRB (gene 7068) [5]) was inactive.

With `C=CCc1ccc(OC)c(OC)c1`, the result in [6], in assay [7], in [8], in assay [9] and in assay [10] was inactive.

A word on the AC50: it is the midpoint of the concentration-response curve, whichever way the signal moves. For `NC(=Nc1ccccc1)Nc1ccccc1`, the outcome in assay [6], in [7], in [11], in [12] and in [13] was inactive. The figures for the AC50 in assay [8], in [9] and in assay [10] were 44.4 µM (active), 39.1 µM (active) and 50 µM (active), respectively.

For the molecule `O=C(Oc1ccccc1)c1cccc(C(=O)Oc2ccccc2)c1`, the result in assay [6], in [7], in assay [14], in assay [8], in assay [9] and in [10] was inactive. Besides, the call in assay [12] and in assay [15] was inactive.

Turning to `Nc1nc(=S)c2[nH]cnc2[nH]1`, the AC50 in assay [6] was 72.9 µM (active); in assay [7], 74.3 µM (active); in [14], 77 µM (active); in assay [8], 37 µM (active); in assay [9] it was 33.3 µM (active); in [10], 35.4 µM (active). Besides, the AC50 in [12] is 78.8 µM (active); in [15] it was 74.5 µM (active). The call in assay [11] and in assay [13] was inactive.

On to `CC(=O)[C@@]1(O)CC[C@H]2[C@@H]3CCC4=CC(=O)CC[C@]4(C)[C@H]3CC[C@@]21C`, for which the outcome (with PGR (gene 5241) [16]; in assay [17]; in assay [18]; in the assay with PGR (gene 5241) [19]) was inactive.
